Assay results: PubChem BioAssay AID624069 (Southern Research Specialized Biocontainment Screening …, 2012)
Active and inactive are the calls of the source. The rule behind the calls is not given here.

Experiment: Vero 76 cell cytotoxicity, dose response, cytotoxicity control, set 5 (AID 624069)
Conditions: Vero 76 cells cytotoxicity; series mostly up to 25 µM

Structure (SMILES) | outcome
CN1CCN(Cc2nc3ccc([N+](=O)[O-])cc3c(=O)n2-c2ccccc2F)CC1 | inactive
CCN1CCN(Cc2nc3ccc([N+](=O)[O-])cc3c(=O)n2-c2cccc(F)c2)CC1 | inactive
CCN1CCN(Cc2nc3ccc([N+](=O)[O-])cc3c(=O)n2-c2ccc(F)cc2)CC1 | inactive
CC(C)(C)OC(=O)N1CCN(Cc2nc3ccc([N+](=O)[O-])cc3c(=O)n2-c2ccccc2F)CC1 | inactive
O=c1c2cc([N+](=O)[O-])ccc2nc(CN2CCNCC2)n1-c1ccccc1F | inactive
CCN1CCN(Cc2nc3ccc([N+](=O)[O-])cc3c(=O)n2-c2ccccc2F)CC1 | inactive
CCN1CCN(Cc2nc3ccccc3c(=O)n2-c2ccccc2F)CC1 | inactive
CCN1CCN(Cc2nc3ccc(C(F)(F)F)cc3c(=O)n2-c2ccccc2F)CC1 | inactive
O=C(NCc1ccco1)C1CCN(C(=O)c2cc3sccc3n2Cc2ccc(F)cc2)CC1 | inactive
CCN1CCN(Cc2nc3ccc([N+](=O)[O-])cc3c(=O)n2-c2ccccc2)CC1 | inactive
